Consider one sequence from article PMC7862700, “An all-to-all approach to the identification of sequence-specific readers for epigenetic DNA modifications on cytosine”.

What all share (experiment): DAPPL (digital affinity profiling via proximity ligation, sequencing); 10 mM Tris-HCl pH 7.5, 50 mM NaCl, 1 mM DTT, 4% glycerol, room temperature, 30 min; GST-TFs on glutathione beads, 16-mer random dsDNA library, 0.1% formaldehyde crosslink after washing; high values mean tight binding
Experiment [1] addresses T1, FEV (Homo sapiens, UniProt Q99581 1-238).
T1 sequence: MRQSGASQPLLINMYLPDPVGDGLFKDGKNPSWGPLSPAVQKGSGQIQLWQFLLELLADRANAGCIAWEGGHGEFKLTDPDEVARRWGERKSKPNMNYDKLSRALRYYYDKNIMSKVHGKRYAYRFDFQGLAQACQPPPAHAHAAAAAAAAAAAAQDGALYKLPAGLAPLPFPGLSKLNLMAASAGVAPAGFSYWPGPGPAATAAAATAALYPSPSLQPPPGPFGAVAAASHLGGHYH
The conditions noted are these: protein: recombinant; tags: N-terminal GST; dsDNA, one strand shown. The gist of the method:
(§1)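 In yeast, human transcription factors were expressed with a GST fusion, then pulled down on glutathione beads and given DNA barcodes. Pooled with a tag-only sample, they were exposed to 200 nmole of a 16-mer random double-stranded DNA library (Tris/NaCl/DTT/glycerol buffer, room temperature, 30 min), washed, crosslinked with 0.1% formaldehyde, proximity-ligated using BsaI/T4 ligase for 1 h at 37 °C, PCR-amplified and read on an Illumina NextSeq500. Each hexamer's frequency of reads for a factor, divided by the matching frequency for the tag-only sample, gives the binding signal.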

In experiment [2] the target is ETV5 (Homo sapiens, UniProt P41161 1-510). The conditions noted are these: protein: recombinant; tags: N-terminal GST; dsDNA, one strand shown. In outline: as §1
ETV5, sequence (P41161 whole entry): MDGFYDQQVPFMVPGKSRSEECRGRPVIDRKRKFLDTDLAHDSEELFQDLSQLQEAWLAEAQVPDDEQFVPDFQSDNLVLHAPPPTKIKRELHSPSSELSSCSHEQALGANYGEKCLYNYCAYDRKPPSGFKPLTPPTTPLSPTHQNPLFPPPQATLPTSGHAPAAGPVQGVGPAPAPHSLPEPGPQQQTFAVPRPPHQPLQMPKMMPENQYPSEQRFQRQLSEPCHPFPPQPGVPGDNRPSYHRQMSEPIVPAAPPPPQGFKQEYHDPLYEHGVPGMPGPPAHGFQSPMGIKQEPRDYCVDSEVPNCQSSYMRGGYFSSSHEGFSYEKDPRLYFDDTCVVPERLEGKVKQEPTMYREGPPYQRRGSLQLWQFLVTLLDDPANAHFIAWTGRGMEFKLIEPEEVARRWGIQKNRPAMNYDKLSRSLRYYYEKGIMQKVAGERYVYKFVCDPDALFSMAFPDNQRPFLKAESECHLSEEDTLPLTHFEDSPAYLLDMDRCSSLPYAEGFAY
For experiment [3], the target named is HSF1 (Homo sapiens, UniProt Q00613 1-529). The conditions noted are these: protein: recombinant; tags: N-terminal GST; chain copies: 3; dsDNA, one strand shown. In outline:
as §1

The target of experiment [4] is T2, SPIC (Homo sapiens, UniProt Q8N5J4 1-248).
T2 sequence: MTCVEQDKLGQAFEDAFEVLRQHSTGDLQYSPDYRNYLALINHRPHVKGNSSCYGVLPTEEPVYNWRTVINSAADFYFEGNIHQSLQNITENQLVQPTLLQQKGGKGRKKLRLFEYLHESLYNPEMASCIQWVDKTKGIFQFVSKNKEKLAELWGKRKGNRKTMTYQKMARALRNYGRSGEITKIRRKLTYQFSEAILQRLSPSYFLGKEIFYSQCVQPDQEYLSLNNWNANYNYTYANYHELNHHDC
The following applies: protein: recombinant; tags: N-terminal GST; dsDNA, one strand shown. The gist of the method: as §1

For experiment [5], the target named is ELF4 (Homo sapiens, UniProt Q99607 1-663). The following applies: protein: recombinant; tags: N-terminal GST; dsDNA, one strand shown. In outline: as §1
ELF4, sequence (Q99607 whole entry): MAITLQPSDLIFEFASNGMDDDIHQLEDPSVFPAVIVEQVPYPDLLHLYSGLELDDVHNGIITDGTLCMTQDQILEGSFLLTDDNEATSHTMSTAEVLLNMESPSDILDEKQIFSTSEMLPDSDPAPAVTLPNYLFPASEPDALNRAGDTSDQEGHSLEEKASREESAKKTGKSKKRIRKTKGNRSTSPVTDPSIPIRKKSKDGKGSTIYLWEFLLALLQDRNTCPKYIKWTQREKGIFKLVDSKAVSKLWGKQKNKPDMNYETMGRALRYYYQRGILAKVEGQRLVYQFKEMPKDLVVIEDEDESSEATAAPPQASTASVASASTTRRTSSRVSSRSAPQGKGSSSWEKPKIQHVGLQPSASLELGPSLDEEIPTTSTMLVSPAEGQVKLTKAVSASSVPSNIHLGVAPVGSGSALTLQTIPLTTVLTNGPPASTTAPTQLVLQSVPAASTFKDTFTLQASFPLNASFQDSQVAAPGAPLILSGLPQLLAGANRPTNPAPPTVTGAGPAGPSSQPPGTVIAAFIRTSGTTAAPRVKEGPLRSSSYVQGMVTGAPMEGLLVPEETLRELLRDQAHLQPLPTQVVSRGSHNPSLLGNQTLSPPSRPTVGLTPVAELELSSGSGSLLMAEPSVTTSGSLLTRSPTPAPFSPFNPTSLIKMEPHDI
Experiment [6] concerns the target T3, ELK4 (Homo sapiens, UniProt P28324-2 1-405).
T3 sequence: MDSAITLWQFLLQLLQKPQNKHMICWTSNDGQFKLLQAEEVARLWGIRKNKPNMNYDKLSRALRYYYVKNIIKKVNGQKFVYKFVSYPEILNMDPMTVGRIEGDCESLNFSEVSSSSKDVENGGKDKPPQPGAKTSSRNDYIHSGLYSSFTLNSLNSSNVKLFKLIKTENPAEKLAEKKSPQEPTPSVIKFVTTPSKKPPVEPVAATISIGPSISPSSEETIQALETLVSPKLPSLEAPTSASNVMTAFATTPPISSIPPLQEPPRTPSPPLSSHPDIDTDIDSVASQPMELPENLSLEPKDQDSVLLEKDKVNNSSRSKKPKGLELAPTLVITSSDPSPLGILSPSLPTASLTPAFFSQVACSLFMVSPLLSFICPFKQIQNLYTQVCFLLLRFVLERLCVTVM
The following applies: protein: recombinant; tags: N-terminal GST; dsDNA, one strand shown. In outline:
as §1

The target in experiment [7] is T4, ETV2 (Homo sapiens, UniProt O00321 1-342).
T4 sequence: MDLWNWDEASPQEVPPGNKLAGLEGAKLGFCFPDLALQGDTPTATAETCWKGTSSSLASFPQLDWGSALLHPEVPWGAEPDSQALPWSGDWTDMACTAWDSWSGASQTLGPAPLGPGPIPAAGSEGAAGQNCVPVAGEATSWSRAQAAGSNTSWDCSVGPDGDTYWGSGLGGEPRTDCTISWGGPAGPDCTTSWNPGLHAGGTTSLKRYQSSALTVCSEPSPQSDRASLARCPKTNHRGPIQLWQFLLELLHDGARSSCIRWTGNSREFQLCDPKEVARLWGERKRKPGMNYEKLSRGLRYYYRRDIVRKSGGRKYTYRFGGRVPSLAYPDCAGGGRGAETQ
The conditions noted are these: protein: recombinant; tags: N-terminal GST; dsDNA, one strand shown. In outline:
as §1

For experiment [8], the target named is T5, ELF3 (Homo sapiens, UniProt P78545 1-371).
T5 sequence: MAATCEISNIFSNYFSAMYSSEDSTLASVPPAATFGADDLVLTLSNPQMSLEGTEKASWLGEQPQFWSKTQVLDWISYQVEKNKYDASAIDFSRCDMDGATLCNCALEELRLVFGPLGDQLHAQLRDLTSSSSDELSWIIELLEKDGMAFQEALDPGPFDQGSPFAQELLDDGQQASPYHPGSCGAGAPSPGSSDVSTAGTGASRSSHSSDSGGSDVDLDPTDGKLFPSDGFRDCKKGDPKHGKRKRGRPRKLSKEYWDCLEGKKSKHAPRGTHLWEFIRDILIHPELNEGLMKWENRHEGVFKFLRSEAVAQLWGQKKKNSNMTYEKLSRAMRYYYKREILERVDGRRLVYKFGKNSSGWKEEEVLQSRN
The following applies: protein: recombinant; tags: N-terminal GST; dsDNA, one strand shown. In outline: as §1

Experiment [9] concerns the target CRX (Homo sapiens, UniProt O43186 1-299). The following applies: protein: recombinant; tags: N-terminal GST; dsDNA, one strand shown. The gist of the method: as §1
The target of experiment [10] is ETV1 (Homo sapiens, UniProt P50549 1-477). The conditions noted are these: protein: recombinant; tags: N-terminal GST; dsDNA, one strand shown. In outline: as §1
ETV1, sequence (P50549 whole entry): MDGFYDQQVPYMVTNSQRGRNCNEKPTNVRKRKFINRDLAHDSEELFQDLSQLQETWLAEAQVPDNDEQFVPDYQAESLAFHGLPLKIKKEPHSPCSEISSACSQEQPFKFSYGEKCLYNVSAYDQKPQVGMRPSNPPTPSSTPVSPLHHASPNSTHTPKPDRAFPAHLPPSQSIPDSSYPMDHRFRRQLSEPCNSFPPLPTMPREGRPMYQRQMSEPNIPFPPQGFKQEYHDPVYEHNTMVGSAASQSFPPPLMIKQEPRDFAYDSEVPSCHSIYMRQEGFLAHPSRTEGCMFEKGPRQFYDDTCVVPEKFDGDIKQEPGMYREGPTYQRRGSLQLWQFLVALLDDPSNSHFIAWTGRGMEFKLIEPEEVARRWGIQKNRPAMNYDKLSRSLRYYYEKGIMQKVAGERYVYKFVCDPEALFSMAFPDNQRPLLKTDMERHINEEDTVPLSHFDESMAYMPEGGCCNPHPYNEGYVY
In experiment [11] the target is T6, ERF (Homo sapiens, UniProt P50548 1-548).
T6 sequence: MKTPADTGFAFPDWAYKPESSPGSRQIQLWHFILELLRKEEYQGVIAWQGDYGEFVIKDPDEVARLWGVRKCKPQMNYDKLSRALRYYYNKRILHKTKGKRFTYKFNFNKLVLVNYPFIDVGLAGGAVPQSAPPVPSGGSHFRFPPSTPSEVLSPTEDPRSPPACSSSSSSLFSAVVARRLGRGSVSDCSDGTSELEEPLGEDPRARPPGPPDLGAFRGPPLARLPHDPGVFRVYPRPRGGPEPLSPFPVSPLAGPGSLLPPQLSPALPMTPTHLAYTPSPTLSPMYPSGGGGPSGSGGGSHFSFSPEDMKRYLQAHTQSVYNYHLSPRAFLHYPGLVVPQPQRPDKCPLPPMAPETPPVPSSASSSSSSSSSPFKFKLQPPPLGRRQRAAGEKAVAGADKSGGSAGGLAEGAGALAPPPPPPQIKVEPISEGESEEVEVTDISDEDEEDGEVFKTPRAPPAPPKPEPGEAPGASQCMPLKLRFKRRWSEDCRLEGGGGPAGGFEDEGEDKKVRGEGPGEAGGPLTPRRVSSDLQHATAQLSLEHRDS
The conditions noted are these: protein: recombinant; tags: N-terminal GST; dsDNA, one strand shown. In outline: as §1

Experiment [12] concerns the target T7, ETV3L (Homo sapiens, UniProt Q6ZN32 1-361).
T7 sequence: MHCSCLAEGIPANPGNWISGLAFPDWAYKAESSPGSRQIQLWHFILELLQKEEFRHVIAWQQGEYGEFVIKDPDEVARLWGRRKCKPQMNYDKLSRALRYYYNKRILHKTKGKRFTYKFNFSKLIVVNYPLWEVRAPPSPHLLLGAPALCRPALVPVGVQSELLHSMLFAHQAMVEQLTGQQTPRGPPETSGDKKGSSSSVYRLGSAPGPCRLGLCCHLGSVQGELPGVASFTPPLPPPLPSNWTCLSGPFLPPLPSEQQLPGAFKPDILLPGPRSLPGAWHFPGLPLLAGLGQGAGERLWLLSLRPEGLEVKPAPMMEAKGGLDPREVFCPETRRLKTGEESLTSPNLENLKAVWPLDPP
The conditions noted are these: protein: recombinant; tags: N-terminal GST; dsDNA, one strand shown. The gist of the method:
as §1

The target of experiment [13] is T8, ETS2 (Homo sapiens, UniProt P15036 1-469).
T8 sequence: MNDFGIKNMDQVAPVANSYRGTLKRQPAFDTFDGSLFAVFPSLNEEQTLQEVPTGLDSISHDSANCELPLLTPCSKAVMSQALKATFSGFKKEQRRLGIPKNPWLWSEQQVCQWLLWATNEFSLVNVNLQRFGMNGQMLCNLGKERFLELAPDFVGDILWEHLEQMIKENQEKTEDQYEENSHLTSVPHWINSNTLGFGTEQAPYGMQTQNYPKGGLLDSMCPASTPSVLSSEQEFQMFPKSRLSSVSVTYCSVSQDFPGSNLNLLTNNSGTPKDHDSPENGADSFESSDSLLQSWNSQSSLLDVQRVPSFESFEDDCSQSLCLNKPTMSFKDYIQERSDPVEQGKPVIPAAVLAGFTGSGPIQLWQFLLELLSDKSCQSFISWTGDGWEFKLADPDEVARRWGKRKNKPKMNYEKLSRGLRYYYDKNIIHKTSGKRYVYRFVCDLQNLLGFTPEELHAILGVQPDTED
The following applies: protein: recombinant; tags: N-terminal GST; dsDNA, one strand shown. In outline: as §1

Experiment [14] has as its target T9, SPDEF (Homo sapiens, UniProt O95238 1-335).
T9 sequence: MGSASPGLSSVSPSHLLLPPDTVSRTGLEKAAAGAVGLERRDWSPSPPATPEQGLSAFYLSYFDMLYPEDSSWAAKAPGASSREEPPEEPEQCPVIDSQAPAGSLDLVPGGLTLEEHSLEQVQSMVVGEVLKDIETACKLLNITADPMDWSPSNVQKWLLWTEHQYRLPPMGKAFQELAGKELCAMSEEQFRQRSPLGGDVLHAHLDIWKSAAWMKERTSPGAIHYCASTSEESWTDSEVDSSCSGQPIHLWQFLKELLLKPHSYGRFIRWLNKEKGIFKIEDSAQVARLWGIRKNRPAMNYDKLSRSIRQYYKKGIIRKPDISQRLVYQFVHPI
The conditions noted are these: protein: recombinant; tags: N-terminal GST; dsDNA, one strand shown. In outline:
as §1

Experiment [15] concerns the target T10, ETV7 (Homo sapiens, UniProt Q9Y603 1-341).
T10 sequence: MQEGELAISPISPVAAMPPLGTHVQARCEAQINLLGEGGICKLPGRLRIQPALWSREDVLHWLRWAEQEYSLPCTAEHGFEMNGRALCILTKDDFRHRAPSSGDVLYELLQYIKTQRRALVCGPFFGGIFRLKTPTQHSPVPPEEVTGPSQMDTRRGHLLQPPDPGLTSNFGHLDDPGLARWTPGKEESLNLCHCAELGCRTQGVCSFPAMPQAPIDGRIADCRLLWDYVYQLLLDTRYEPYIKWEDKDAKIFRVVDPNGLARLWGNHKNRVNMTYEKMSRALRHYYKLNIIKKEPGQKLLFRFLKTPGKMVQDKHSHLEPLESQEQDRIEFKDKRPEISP
The conditions noted are these: protein: recombinant; tags: N-terminal GST; dsDNA, one strand shown. The gist of the method: as §1

Experiment [16] concerns the target T11, ELF5 (Homo sapiens, UniProt Q9UKW6-2 1-255).
T11 sequence: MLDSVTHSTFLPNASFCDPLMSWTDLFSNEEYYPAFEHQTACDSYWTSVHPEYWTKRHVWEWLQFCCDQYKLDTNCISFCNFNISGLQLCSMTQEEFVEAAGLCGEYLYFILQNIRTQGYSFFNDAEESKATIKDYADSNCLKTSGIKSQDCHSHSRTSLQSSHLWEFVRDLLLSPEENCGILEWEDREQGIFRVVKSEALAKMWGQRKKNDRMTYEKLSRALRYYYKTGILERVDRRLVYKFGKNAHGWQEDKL
The conditions noted are these: protein: recombinant; tags: N-terminal GST; dsDNA, one strand shown. In outline:
as §1

The target in experiment [17] is T12, ETV3 (Homo sapiens, UniProt P41162-2 1-143).
T12 sequence: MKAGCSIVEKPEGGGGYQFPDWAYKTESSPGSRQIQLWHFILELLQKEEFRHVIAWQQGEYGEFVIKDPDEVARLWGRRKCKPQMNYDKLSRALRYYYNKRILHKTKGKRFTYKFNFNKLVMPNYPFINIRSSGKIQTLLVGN
The following applies: protein: recombinant; tags: N-terminal GST; dsDNA, one strand shown. In outline:
as §1

Experiment [18] has as its target ETV6 (Homo sapiens, UniProt P41212 1-452). The conditions noted are these: protein: recombinant; tags: N-terminal GST; dsDNA, one strand shown. In outline: as §1

ETV6, sequence (P41212 whole entry): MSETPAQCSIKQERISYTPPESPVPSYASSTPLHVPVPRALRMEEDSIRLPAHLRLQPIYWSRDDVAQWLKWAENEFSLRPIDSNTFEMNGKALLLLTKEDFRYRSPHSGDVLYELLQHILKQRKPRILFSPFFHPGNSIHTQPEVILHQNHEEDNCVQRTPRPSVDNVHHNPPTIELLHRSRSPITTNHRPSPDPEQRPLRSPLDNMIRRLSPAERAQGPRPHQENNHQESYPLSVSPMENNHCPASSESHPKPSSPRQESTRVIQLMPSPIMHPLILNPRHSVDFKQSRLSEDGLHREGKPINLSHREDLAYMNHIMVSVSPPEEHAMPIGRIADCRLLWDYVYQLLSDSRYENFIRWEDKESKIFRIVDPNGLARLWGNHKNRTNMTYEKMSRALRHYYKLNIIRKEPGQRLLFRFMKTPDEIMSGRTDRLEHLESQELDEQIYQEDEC
CRX, sequence (O43186 whole entry): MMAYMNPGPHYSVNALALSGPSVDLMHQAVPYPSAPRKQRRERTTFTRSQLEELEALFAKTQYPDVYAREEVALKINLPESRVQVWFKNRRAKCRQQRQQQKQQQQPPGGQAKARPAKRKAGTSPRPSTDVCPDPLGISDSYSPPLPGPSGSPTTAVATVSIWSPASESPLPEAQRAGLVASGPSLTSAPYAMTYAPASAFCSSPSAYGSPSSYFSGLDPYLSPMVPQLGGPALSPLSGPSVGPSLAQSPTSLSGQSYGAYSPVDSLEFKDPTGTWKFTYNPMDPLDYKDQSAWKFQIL
HSF1, sequence (Q00613 whole entry): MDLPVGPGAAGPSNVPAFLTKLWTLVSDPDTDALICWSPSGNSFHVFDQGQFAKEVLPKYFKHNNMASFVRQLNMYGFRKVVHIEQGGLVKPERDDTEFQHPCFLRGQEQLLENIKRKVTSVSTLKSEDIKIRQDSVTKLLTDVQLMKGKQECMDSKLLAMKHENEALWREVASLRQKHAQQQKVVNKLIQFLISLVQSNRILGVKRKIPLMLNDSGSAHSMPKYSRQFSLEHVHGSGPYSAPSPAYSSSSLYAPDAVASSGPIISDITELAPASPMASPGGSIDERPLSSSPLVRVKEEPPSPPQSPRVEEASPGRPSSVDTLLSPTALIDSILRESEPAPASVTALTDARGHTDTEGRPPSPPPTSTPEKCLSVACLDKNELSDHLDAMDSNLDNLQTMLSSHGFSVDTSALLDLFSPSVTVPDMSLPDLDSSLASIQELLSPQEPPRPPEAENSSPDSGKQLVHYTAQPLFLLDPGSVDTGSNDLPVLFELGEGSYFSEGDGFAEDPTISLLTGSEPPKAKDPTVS

For CTCCGA, the binding signal in [1] was 1.4 fold enrichment (6-mer frequency, TF over GST control); in [2], 1.3 fold enrichment (6-mer frequency, TF over GST control); in [3], 1.49 fold enrichment (6-mer frequency, TF over GST control); in [4] it was 1.51 fold enrichment (6-mer frequency, TF over GST control); in experiment [5], 1.41 fold enrichment (6-mer frequency, TF over GST control); in experiment [6] it was 1.36 fold enrichment (6-mer frequency, TF over GST control). The binding signal in experiment [7] was 1.19 fold enrichment (6-mer frequency, TF over GST control); in experiment [8], 1.2 fold enrichment (6-mer frequency, TF over GST control); in [9] it was 1.3 fold enrichment (6-mer frequency, TF over GST control); in experiment [10], 1.24 fold enrichment (6-mer frequency, TF over GST control); in experiment [11], 1.41 fold enrichment (6-mer frequency, TF over GST control); in [12], 1.38 fold enrichment (6-mer frequency, TF over GST control). Also, the binding signal in [13] is 1.35 fold enrichment (6-mer frequency, TF over GST control); in experiment [14], 1.36 fold enrichment (6-mer frequency, TF over GST control); in experiment [15] it was 1.24 fold enrichment (6-mer frequency, TF over GST control); in [16], 1.23 fold enrichment (6-mer frequency, TF over GST control); in [17], 1.3 fold enrichment (6-mer frequency, TF over GST control); in experiment [18], 1.33 fold enrichment (6-mer frequency, TF over GST control).
